Test results as given in PubChem BioAssay.
For part of these data: Potency and affinity values are given separately. Activity calls are given as the source filed them.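 The calls were made as follows, unless noted: active = fitted half-maximal concentration within the tested dose range, moderate curve steepness, a statistically real signal drop, and little compound fluorescence or tag-binding interference; inactive = the rest.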

How the values were obtained:
[1] = target: Cell division control protein 42 homolog (Homo sapiens) (UniProt P60953); test: inhibition of fluorescent GTP binding to constitutively active Cdc42 – biochemical, multiplex bead flow cytometry, Bodipy-FL-GTP, dose response (AID 1333); conditions: bead-based flow cytometry; series mostly up to 100 µM
[2] = target: Cell division control protein 42 homolog (Homo sapiens) (UniProt P60953); test: inhibition of fluorescent GTP binding to wildtype Cdc42 – biochemical, multiplex bead flow cytometry, Bodipy-FL-GTP, dose response (AID 1334;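 active = fitted half-maximal concentration within the tested range, moderate curve steepness, significant signal drop, and little compound fluorescence or bead-linkage interference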); conditions: bead-based flow cytometry, Bodipy-FL-GTP binding to GST-Cdc42; at 100 µM (top of the series) unless noted
[3] = target: GTPase HRas (Homo sapiens) (UniProt P01112); test: Ras wt fluorescent GTP loading blockade – biochemical, wildtype, multiplex bead flow cytometry, dose response (AID 1335;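 active = fitted half-maximal concentration within 10 nM to 100 µM, steepness 0.5 to 2, significant signal drop, low assay interference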); conditions: bead-based flow cytometry, Bodipy-GTP binding to GST-Ras; at 100 µM (top of the series) unless noted
[4] = test system: Ras-related protein Rab-7a (dog), GTP binding; test: blockers of fluorescent GTP binding to Rab7 – biochemical, wildtype, multiplex bead flow cytometry, dose response (AID 1336; call rule not given here); conditions: bead-based flow cytometry; series mostly up to 100 µM
[5] = target: Ras-related C3 botulinum toxin substrate 1 (Homo sapiens) (UniProt P63000); test: inhibition of wildtype Rac1 nucleotide loading – biochemical, multiplex bead flow cytometry, dose response (AID 1340;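 active = dose curve with midpoint inside tested range, moderate steepness, plateau gap beyond fit error, low compound glow and bead-link interference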); conditions: GST-Rac1 beads, Bodipy-FL-GTP binding; at 100 µM (top of the series) unless noted
[6] = target: GTPase HRas (Homo sapiens) (UniProt P01112); test: blockade of GTP loading onto mutant Ras – biochemical, activated mutant, multiplex bead flow cytometry, dose response (AID 1341;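 active = dose-response curve with midpoint inside the tested range, moderate steepness, significant amplitude and little compound fluorescence or bead-attachment interference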;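 also: GST-tagged constitutively activated Ras mutant immobilized on beads and multiplexed with other GTPases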); conditions: bead-based flow cytometry, Bodipy-FL-GTP binding; series mostly up to 100 µM

Cell division control protein 42 homolog (Homo sapiens), sequence (P60953 whole entry, looked up): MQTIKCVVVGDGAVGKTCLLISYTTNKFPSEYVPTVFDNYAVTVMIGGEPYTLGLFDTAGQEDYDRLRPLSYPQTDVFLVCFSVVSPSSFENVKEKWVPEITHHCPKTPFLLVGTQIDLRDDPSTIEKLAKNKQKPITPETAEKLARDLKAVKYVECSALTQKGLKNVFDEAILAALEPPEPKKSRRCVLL
GTPase HRas (Homo sapiens), sequence (P01112 whole entry, looked up): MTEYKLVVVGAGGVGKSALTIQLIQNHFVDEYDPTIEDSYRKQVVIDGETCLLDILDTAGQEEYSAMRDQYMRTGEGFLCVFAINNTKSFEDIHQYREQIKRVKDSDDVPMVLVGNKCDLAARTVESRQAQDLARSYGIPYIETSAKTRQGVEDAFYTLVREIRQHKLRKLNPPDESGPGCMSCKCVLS

| SMILES | outcome [1] | fluorescence, percent of control (lower = inhibition) [2] [%] | GTP binding, percent of control [3] [%] | outcome [4] | GTP binding signal, raw median fluorescence (lower = inhibition) (MCF (arbitrary fluorescence units)) [5] | outcome [6] |
| --- | --- | --- | --- | --- | --- | --- |
| Cn1c(=O)n(Cc2ccc(F)cc2)c(=O)c2c1nc1n2CCN1Cc1ccco1 | inactive | 31.2 | 68.1 | inactive | 164 | inactive |
| CCNC(=S)N(Cc1cccs1)Cc1cc2cc(OCC)ccc2[nH]c1=O | inactive | 45 | 66 | inactive | 0 | inactive |
| Cc1ccc(CNCc2c(C)[nH]c(C)c2C(=O)O)cc1 | inactive | 64.4 | 88.9 | inactive | 34.6 | inactive |
| COc1ccc(C(=O)O)c(OCc2c(C)cccc2C)c1 | inactive | 59 | 208 | inactive | 55.5 | inactive |
| O=C(Nc1cccc2ccccc12)c1cnccn1 | inactive | 85.4 | 156 | inactive | 181 | inactive |
| O=C(Nc1c(F)cccc1F)c1cnc(N2CCN(c3ccccn3)CC2)c2ccccc12 | inactive | 97 | 199 | inactive | 217 | inactive |
| CCOc1cc(/C=N/NC(=O)C(C)Sc2ccccc2)ccc1O (stereo not given) | inactive | 31.8 | 73.5 | inactive | 165 | inactive |
| Cc1cc(C(F)F)n2nc(C(=O)Nc3ccc(S(=O)(=O)N4CCCCCC4)cc3)nc2n1 | inactive | 36.8 | 82.1 | inactive | 257 | inactive |
| Nc1c(S(=O)(=O)c2cccc(Cl)c2)c2nc3ccccc3nc2n1/N=C/c1ccc(O)c(O)c1 | inactive | 54.4 | 91.7 | inactive | 99.4 | inactive |
| Nc1c(C(=O)C2CC2)sc2nc(-c3cccs3)cc(C(F)(F)F)c12 | inactive | 495 | 441 | inactive | 468 | inactive |
| CCCCCOC(=O)c1ccccc1C(=O)O | inactive | 134 | 220 | inactive | 275 | inactive |
| CCOc1ccc(-n2nc3c(=O)[nH]nc(C)c3c2C)cc1 | inactive | 46.5 | 60.9 | inactive | 189 | inactive |
| COc1ccccc1CNCc1ccc(C(=O)O)s1 | inactive | 64.5 | 87.8 | inactive | 33.8 | inactive |
| Cc1cc(C(=O)CN2C(=O)C(=O)N(Cc3ccccc3)C2=O)c(C)n1-c1ccccc1F | inactive | 34.9 | 81.4 | inactive | 260 | inactive |
| Cc1ccccc1OCCn1c(C)c(C(=O)O)c2ccccc21 | inactive | 61.5 | 205 | inactive | 64.3 | inactive |
| O=C(O)COc1ccccc1/C=N/NC(=O)c1cccc(S(=O)(=O)Nc2cccc(Cl)c2)c1 | inactive | 36.3 | 79.8 | inactive | 124 | inactive |
| O=C(Cn1cnc2cc([N+](=O)[O-])ccc2c1=O)NCCc1ccc(Cl)cc1 | inactive | 36.8 | 85.2 | inactive | 244 | inactive |
| Cc1ccc(C(=O)c2ccccc2C(=O)O)cc1C | inactive | 113 | 141 | inactive | 93.5 | inactive |
| CNC(=S)N=Nc1c(O)[nH]c2ccccc12 | inactive | 36.2 | 47 | inactive | 128 | inactive |
| O=C1OC(c2ccc(F)cc2)=C/C1=C\c1ccc([N+](=O)[O-])o1 | inactive | 49.1 | 91.4 | inactive | 283 | inactive |

| SMILES | outcome [1] | fluorescence, percent of control (lower = inhibition) [2] [%] | GTP binding, percent of control [3] [%] | outcome [4] | GTP binding signal, raw median fluorescence (lower = inhibition) (MCF (arbitrary fluorescence units)) [5] | outcome [6] |
| --- | --- | --- | --- | --- | --- | --- |
| CCOC(=O)Cn1nnnc1CN(Cc1cccs1)Cc1cc2cc(C)ccc2[nH]c1=O | inactive | 98.4 | 178 | inactive | 187 | inactive |
| COc1ccc(/C=N/NC(=O)Nc2cccc3nsnc23)cc1OC | inactive | 45.1 | 46.7 | inactive | 132 | inactive |
| COc1ccccc1OCc1ccoc1C(=O)O | inactive | 62.9 | 87 | inactive | 35.8 | inactive |
| COc1cccc(OCc2c(C)cccc2C)c1C(=O)O | inactive | 56.5 | 209 | inactive | 52.5 | inactive |
| Cc1ccccc1NC(=O)C1CCCN1S(=O)(=O)c1cccc2cccnc12 (stereo not given) | inactive | 39.1 | 84.8 | inactive | 322 | inactive |
| Cc1ccc(C(=O)O)c(OCCc2c(C)cccc2C)n1 | inactive | 64.4 | 224 | inactive | 57 | inactive |
| O=C(COC(=O)/C=C/c1ccc(Cl)cc1)Nc1ccc2c(c1)OCCO2 | inactive | 40.2 | 59.5 | inactive | 162 | inactive |
| COc1ccc(CNc2nc3ccccc3n2Cc2ccc(C)cc2)cc1OC | inactive | 73 | 73.9 | inactive | 343 | inactive |
| O=C(O)c1ccccc1NCc1ccc2c(c1)OCO2 | inactive | 69.6 | 89.5 | inactive | 54 | inactive |
| CN(/N=C/c1ccc(Br)o1)C1=NS(=O)(=O)c2ccccc21 | inactive | 32.2 | 69.7 | inactive | 185 | inactive |
| COC(=O)c1cccc(NC(=O)c2nn(C)c(=O)c3ccccc23)c1 | inactive | 42.8 | 155 | inactive | 179 | inactive |
| NC(=S)Nc1cccc2cc3ccccc3cc12 | inactive | 75.3 | 120 | inactive | 137 | inactive |
| Cc1nnc(SCC(=O)N2CCOCC2)c2ccccc12 | inactive | 49.3 | 61.1 | inactive | 192 | inactive |
| CCNC(=S)N=Nc1c(O)[nH]c2ccc([N+](=O)[O-])cc12 | inactive | 32.4 | 72.3 | inactive | 141 | inactive |
| O=C(OC(C(=O)NCc1cccs1)c1ccccn1)c1cccs1 (stereo not given) | inactive | 83.4 | 162 | inactive | 175 | inactive |
| Cc1ccc(O)c(N=Cc2cc(Cc3ccccc3)cc([N+](=O)[O-])c2O)c1 | inactive | 30.7 | 72.6 | inactive | 111 | inactive |
| O=C(O)c1cc(-c2ccc(/C=C3/SC(=S)N(Cc4ccccc4)C3=O)o2)ccc1Cl | inactive | 31.5 | 61.5 | inactive | 154 | inactive |
| COc1ccc(/C=N/NC(=S)Nc2cc(S(=O)(=O)N3CCOCC3)ccc2N2CCOCC2)cc1O | inactive | 65.8 | 80.8 | inactive | 0 | inactive |
| Cc1ccc(-c2ccc(/C=C(\C#N)C(=O)Nc3cc(C)nn3-c3ccccc3)o2)cc1 | inactive | 226 | 182 | inactive | 498 | inactive |
| OC(c1ccc(OCc2ccccc2)cc1)c1nnc(-c2ccccc2)o1 (stereo not given) | inactive | 92.3 | 177 | inactive | 173 | inactive |

| SMILES | outcome [1] | fluorescence, percent of control (lower = inhibition) [2] [%] | GTP binding, percent of control [3] [%] | outcome [4] | GTP binding signal, raw median fluorescence (lower = inhibition) (MCF (arbitrary fluorescence units)) [5] | outcome [6] |
| --- | --- | --- | --- | --- | --- | --- |
| COc1ccccc1NC(=O)CSc1ccc2nnc(-c3cccnc3)n2n1 | inactive | 36.4 | 49 | inactive | 114 | inactive |
| CCOC(=O)c1c(CSc2ccccc2)n(C)c2cc(Br)c(OCC(O)CNC(CO)(CO)CO)cc12 (stereo not given) | inactive | 94.1 | 147 | inactive | 320 | inactive |
| Cc1ccc(NCC(=O)c2ccccc2)cc1Cl | inactive | 36.3 | 80.6 | inactive | 256 | inactive |
| Cc1ccc(OCCn2c(SCCC(=O)O)nc3ccccc32)cc1 | inactive | 61.3 | 88.9 | inactive | 34.5 | inactive |
| CCOc1ccccc1NC(=O)CSc1ccc2nnc(-c3cccnc3)n2n1 | inactive | 29.2 | 65.1 | inactive | 136 | inactive |
| C/C(=N\NC(=O)CC1N=C(Cc2ccccc2)NNC1=O)c1ccc(Cl)cc1Cl (stereo not given) | inactive | 90.1 | 160 | inactive | 175 | inactive |
| COc1cc(C(=S)NCc2ccccc2)cc(Br)c1O | inactive | 23.5 | 56.3 | inactive | 246 | inactive |
| O=C(O)C1(NCc2ccc(F)cc2)CCCCC1 | inactive | 62.4 | 89.4 | inactive | 33.6 | inactive |
| CCCCCCCCSc1nnc2[nH]c(=O)cc(N)n12 | inactive | 33.4 | 79.8 | inactive | 241 | inactive |
| Cn1c(/C(C#N)=C/c2ccncc2)nc2ccccc21 | inactive | 36.7 | 87.2 | inactive | 266 | inactive |
| CN(/N=C/c1ccco1)C1=NS(=O)(=O)c2ccccc21 | inactive | 32 | 74.9 | inactive | 206 | inactive |
| Cc1nc2ncccn2c1-c1csc(Nc2ccccc2)n1 | inactive | 26.5 | 40.8 | inactive | 105 | inactive |
| Cc1ccc(C(=O)Nn2c(O)c(C=C3N=c4ccccc4=N3)sc2=S)cc1 | inactive | 47.7 | 50.4 | inactive | 129 | inactive |
| Cc1sc2nc3c(SC(C)C(=O)O)cc(C(=O)c4ccccc4O)cn3c(=O)c2c1C (stereo not given) | inactive | 29.3 | 72.1 | inactive | 186 | inactive |
| Cc1ccc(-c2noc(CN3C(C)CCCC3C)n2)cc1 (stereo not given) | inactive | 51.1 | 62.9 | inactive | 216 | inactive |
| O=C(CN1CCN(CCOCCO)CC1)N1c2ccccc2Sc2ccc(Cl)cc21 | inactive | 37.7 | 82.2 | inactive | 266 | inactive |
| CSc1nc2nccc(-c3ccc(-c4ccccc4)cc3)n2n1 | inactive | 79.7 | 132 | inactive | 138 | inactive |
| Cc1[nH]c2ccccc2c1C(=O)CNc1nccs1 | inactive | 50.6 | 58 | inactive | 0 | inactive |
| COc1ccc2o/c(=N/NC(=O)c3cccs3)c(C(N)=O)cc2c1 | inactive | 28.1 | 64.4 | inactive | 160 | inactive |
| CCOc1ccc(NCc2ccccc2OCc2cccc(F)c2)cc1 | inactive | 69.4 | 68.1 | inactive | 0 | inactive |
